According to PubChem BioAssay (NCI):
About 79,000 compounds went through this panel and 15% of them were active in at least one assay; those are over-represented in the sample as a whole. A number with no mark means an inactive call. Calls of active or inactive are those of the source. No stated cut-off is given here; in the data, active means growth inhibition above about 70%; inactive means the rest.

Assay: NCI Yeast Anticancer Drug Screen. Data for the bub3 strain (AID 167)
Conditions: S. cerevisiae bub3 mutant strain, at 50.0 µM, active compounds read high
Procedure, shortened: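 Screening used yeast with an engineered genetic alteration affecting cell cycle control. Compound-exposed cultures were compared with vehicle cultures, and reduced growth was taken as inhibition.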

Structure (SMILES) | growth inhibition
COc1ccc2c(Cc3cc(Cl)ccc3O)cncc2c1O | 96% (active)
Cc1ccc(NNC2=NC(=S)NC(=O)C2)cc1 | 97.8% (active)
CC#CC(=O)Nc1ccccc1CC(c1c[nH]c2ccccc12)c1c[nH]c2ccccc12 | 60.8%
COC(=O)c1c2oc3c(C(=O)OC)cccc3nc-2cc(N)c1=O | 66.5%
CCCCCC(=O)NNc1ccccc1 | 83.1% (active)
CN(C)CCNc1ccc2nnn3c4ccc(O)cc4c(=O)c1c23 | -0.1%
COc1ccc2c(c1)C(=O)C[C@@H]1[C@](C)(C#N)CCC[C@]21C | 69.8%
CCC(=O)c1cc2ccccc2c2ccccc12 | 75.8% (active)
O=C1OCCCOC(=O)c2cc(ccc2O)OCC#CC#CCOc2ccc(O)c1c2 | 86.2% (active)
Nc1nc(Cl)cc(NCC2(CO)CC(CCCc3ccccc3)C2)n1 (stereo not given) | -8.75%
NNC(=S)Nc1ccccc1 | 2.2%
CCOC(=O)c1ccc(N=Cc2cc(Cl)cc(Cl)c2O)cc1 | 87.2% (active)
CC(C(=O)N1C(=O)N(C(=O)C(C)C(O)c2ccccc2)C(c2ccccc2)C1c1ccccc1)C(O)c1ccccc1 (stereo not given) | 88.2% (active)
CC(C)(C)CC(C)(C)N[P+](NC(C)(C)CC(C)(C)C)(NC(C)(C)CC(C)(C)C)NC(C)(C)CC(C)(C)C | 90.5% (active)
C/C(=N\NC(=S)N1CCCC1)c1cnccn1 | 99% (active)
N=C(N)c1ccc(OCCCCOc2ccc(N)cc2Cl)cc1 | 0.65%
CCCCCC(CN(C)C)C(O)/C=C\c1ccccc1 (stereo not given) | 1.6%
CC1(CO)CCCC2(C)C3=C(CCCC3)CCC12 (stereo not given) | 42%
O=C(CCCl)Nc1cc2ccccc2oc1=O | -1.1%
O=[N+]([O-])c1ccccc1N=Nc1c(O)[nH]c2cccc(C(F)(F)F)c12 | 46.5%

Structure (SMILES) | growth inhibition
CCCCCCCCC1OC1CCCCCCCC(=O)OCC1CO1 (stereo not given) | -25.1%
CCN(CC)CCNc1ccc(C)c2sc3c(OC)cccc3c(=O)c12 | 23.4%
OC(CCN1CCOCC1)c1ccc(Sc2ccccc2)cc1 (stereo not given) | 99.3% (active)
[Cl-].[La+3].[O-]/N=C(\c1ccccc1)c1ccccn1.[O-]/N=C(\c1ccccc1)c1ccccn1.[O-]/N=C(\c1ccccc1)c1ccccn1 | 67.3%
COc1ccc(NC(=O)CSC(N)=O)cc1 | 53%
Fc1cccc(CSc2ncnc3c2ncn3C2CCCS2)c1 (stereo not given) | 90% (active)
CC/C(=C(\CC)c1ccc(OCCN2CCOCC2)cc1)c1ccc(OCCN2CCOCC2)cc1 | 79.9% (active)
O=[N+]([O-])c1c(Cl)ccc2nsnc12 | 98.5% (active)
COc1ccccc1NC(=O)/C(=C\N1C(=O)/C(=C/c2cc(OC)c(OC)c(OC)c2)SC1=S)C(C)=O | 27.9%
O=CNC(CCCC(=O)O)Cc1cc2ccccc2c2ccccc12 (stereo not given) | 94.8% (active)
C=C1CC2(CCCC3(CC(=C)C(=O)O3)C2(C)C)OC1=O (stereo not given) | 44.6%
CCOC(=O)Nc1cc(NC(C)/C(=N/O)c2ccccc2)c([N+](=O)[O-])c(N)n1 (stereo not given) | 62.1%
O=C(N=Nc1cccc(Cl)c1)NNc1cccc(Cl)c1 | 86.3% (active)
Oc1ccc2c(ccc3ccccc32)c1 | 99% (active)
CCc1cccc(C(C)(C)C)c1NC(=S)/N=C/C(C(=O)c1ccccc1)=C(\O)c1ccccc1 | 80.3% (active)
NC(=S)N/N=C/c1cn(CCCl)c2ccccc12 | 24.1%
COC1=Nc2ccccc2S(=O)(=O)C=C1 | 98.7% (active)
O=C1C2C3C=CC(C3)C2C(=NS(=O)(=O)c2ccccc2)C2C3C=CC(C3)C12 (stereo not given) | 53%
NC(=Nc1ccccc1)c1ccc2c(c1)c1c(n2Cc2ccccc2)CCCC1 | 98.2% (active)
NN=C(CC(O)(C(F)(F)Cl)C(F)(F)Cl)CC(O)(C(F)(F)Cl)C(F)(F)Cl | 99% (active)
